# Sampled rows, rich in hits. Any-hit rate of the full collection: about 19%.
# HT1080NT lethal = kills 2HG-producing HT-1080-NT fibrosarcoma cells; AID 686970; Potency, µM (top dose mostly 46.1 µM), without a hit: at the highest dose activity, negative = less viability, most hits filed as cytotoxic; 360,000 tested, 1.6% active; HT-1080-NT fibrosarcoma viability, CellTiter-Glo ATP luminescence, 48 h;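 note: NT is the 2HG producing partner of a matched IDH1 knockdown line; potency is the fitted concentration of half-maximal effect; 0% = DMSO-treated cells and -100% = media-only wells without cells; nearly all actives have a fitted effect of over 55% in size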
#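 Read-out is CellTiter-Glo luminescence after 10 minutes at room temperature, following 48 hours' compound treatment of HT-1080-NT cells (750 cells/well, RPMI, 5% FBS, 37 degrees C).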
# TDP1 cell noCPT = qHTS for Inhibitors of human tyrosyl-DNA phosphodiesterase 1 (TDP1): qHTS in cells in absence of CPT. DT40 Tdp1-/- hTDP1 cells, no CPT, ATP luminescence, 48 h. Potency, µM (series often up to 46.2 µM), inactives show top-dose activity change, negative = growth inhibition, hits mostly inhibitors. 420,000 tested, 15% active; note: potency is the fitted concentration of half-maximal effect; nearly all actives have a fitted effect of over 55% in size
#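 Growth kinetics read by CellTiter-Glo luminescence after ≥48 hr at 37 °C. Cells: DT40 Tdp1-/- stably carrying human TDP1, 400 per well, compound exposure in the absence of CPT (DMSO vehicle).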
# HT1080 IDH1KD tx = toxicity to HT-1080 IDH1 knockdown cells (counter line); AID 686971; HT-1080 IDH1 knockdown viability, ATP luminescence, 48 h; Potency, µM (top dose mostly 46.1 µM), for inactives: at the top dose activity, negative = toxicity, most hits filed as cytotoxic; 360,000 tested, 2% active;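 note: potency is the fitted concentration of half-maximal effect; 0% = DMSO wells and -100% = cell-free medium wells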
#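 Cytotoxicity counter-line: IDH1KD HT-1080, 48 h, CellTiter-Glo. Curves classed by r2, magnitude and activity.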
# IL-1B inflam inh = blocks inflammasome-driven IL-1 beta release. THP-1 LPS/ATP IL-1B secretion, AlphaLISA, 16 h; stronger effect = lower value. activity change, % at 57.5 µM. 360,000 tested, 4.7% active. AID 743279; in the data active = activity change below about -50%; inconclusive = mostly about -30% to -49%
#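 THP-1 cells pretreated 1 hr with compounds (up to 57.5 uM final), then stimulated with LPS (250 ng/mL final) plus ATP (1.25 mM final); secreted IL-1B measured by AlphaLISA after 16 hr, decreased signal indicating inhibition.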
# TDP1 cell CPT = DT40-hTDP1 cell growth loss with CPT | chicken DT40 Tdp1-/-;hTDP1 cells + 20 nM CPT, ATP luminescence, 48 h | Potency, µM (titrated, usually from 46.2 µM), without a hit: at the highest dose activity change, negative = growth inhibition, usual class: inhibitors | 420,000 tested, 12% active | AID 686979; note: potency is the fitted concentration of half-maximal effect; nearly all actives have a fitted effect of over 55% in size
#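 Chicken DT40 Tdp1-/- cells stably complemented with human TDP1 were seeded at 400 cells/well in medium containing 20 nM camptothecin, exposed to pin-transferred compounds, and grown at 37 °C for at least 48 hr. Viability was read as ATP luminescence.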
# Starred values were filed as active, the others as inactive; u = inconclusive; x = not tested or not shown; [ ] = another dose, or the depositor's remark. Unless noted, calls come from the whole dose curve; as a rule, active = well fitted curve in the direction sought with a large enough effect; inconclusive = small, poorly fitted or top-dose-only effect, or another doubt; inactive = no such curve, though single readings can be large; an effect the other way counts as inactive or inconclusive. Unless noted, % is set by controls: 0 for no effect and ±100 for the full control effect.
SMILES,HT1080NT lethal,TDP1 cell noCPT,HT1080 IDH1KD tx,IL-1B inflam inh,TDP1 cell CPT
Cc1ccc(S(=O)(=O)N2CCN(C(=O)c3cc(S(=O)(=O)N4CCOCC4)c(Cl)cc3Cl)CC2)cc1,-1%,u,0%,14,u
O=C(Nc1ccc(N2CCN(C(=O)c3cccs3)CC2)cc1)c1ccccc1F,-26%,18µM*,-19%,-62*,u
CCc1nnc2c(N3CCN(c4cccc(C(F)(F)F)c4)CC3)nc3ccccc3n12,x,21µM*,x,x,21µM*
COc1ccc(S(=O)(=O)NN(C)C(=O)c2nn(-c3ccccc3)ccc2=O)cc1,8%,-2%,-3%,-12,-1%
CC(C)C[C@H]1CNC(=S)N1C[C@H]1CCCN1C[C@H](Cc1ccc(O)cc1)N1C[C@H](Cc2ccc(O)cc2)N(CCc2ccccc2)C1=S,21µM*,u,21µM*,u,u
COc1ccccc1NC(=O)C1CCCN(S(=O)(=O)c2ccc3c(c2)CC(C)N3C(C)=O)C1 (stereo unspecified),-1%,7.3µM*,-14%,1,u
COc1ccc(CN2CCCC(CO)(Cc3ccc(F)cc3)C2)c(OC)c1OC (stereo unspecified),-10%,u,-11%,-16,15µM*
O=C(c1ccc(COc2ccc3c(c2)CCC3)o1)N1CCN(c2ccccc2)CC1,u,u,-2%[9.24 µM],-73*,15µM*
CCc1nn(CC(=O)NCCC(C)C)c(=O)c2cc3occc3n12,x,u,x,x,-13%
COc1ccc(C(=O)N/N=C/c2ccc(N(C)c3ccccc3)cc2)cc1,-23%,23µM*,-13%,u,u
Cc1ccccc1-c1nc(CN2CCC(C(=O)NCCCN3CCCC3)CC2)c(C)o1,-26%,u,-26%,-26,u
c1ccc(-c2ccc(-n3ccnc3)cc2)cc1,u,u,14%[9.24 µM],-24,26µM*
COC(=O)CC1Oc2ccc(C)cc2NC1=O (stereo unspecified),15%,5%,15%,23,-2%
CCCCCNC(=O)C(c1cccc2ccccc12)n1c(=O)c(-c2ccccc2)nc2ccccc21 (stereo unspecified),1%,15µM*,8%,0,13µM*
CC(C)(C)c1ccc(OCC(=O)Nc2ccc(-c3nc4cccnc4o3)cc2)cc1,-4%,9.2µM*,-2%,-16,u
O=C(Nc1ccc2oc(-c3ccc4ccccc4c3)nc2c1)c1ccc2c(c1)OCCO2,u,8.2µM*,u,1,5.8µM*
CSc1nc(C(=O)NCc2nc(-c3cccc(NC(=O)c4ccc(C)s4)c3)oc2C)cs1,x,-2%,x,x,9%[9.04 µM]
CN(C)S(=O)(=O)N(CC(=O)NCCSCc1cccc(Cl)c1)c1ccccc1,x,23µM*,x,x,u
C=Cc1cc2c(cc1O)CCC1C2CCC2(C)C(O)CCC12 (stereo unspecified),u,16µM*,u,u,u
CCCCNC(=O)C1C(c2ccc(C(F)(F)F)cc2)=Nc2ccccc2N1C(C)=O (stereo unspecified),-3%,u,-26%,11,u
CCC(C)C(NC(=O)c1ccc(Cl)cc1)C(=O)Nc1cccnc1 (stereo unspecified),0%,-2%,3%,-85*,-9%
O=C(NCc1ccco1)c1ccc(Cn2c(SCc3ccccc3F)nc3cccnc32)cc1,x,23µM*,x,x,u
O=C(Cc1csc(-c2ccc(F)cc2)n1)Nc1cccc(S(=O)(=O)NC2=NCCC2)c1,-3%,12%,-6%,6,-3%
CC1CN(Cc2cc(=O)oc3cc(O)c(Cl)cc23)CC(C)O1 (stereo unspecified),1%,u,4%,5,u
COc1cc(C(=O)Nc2cccc(S(=O)(=O)N3CCCC3)c2)c([N+](=O)[O-])cc1OC,-8%,u,-2%,10,-13%
SMILES,HT1080NT lethal,TDP1 cell noCPT,HT1080 IDH1KD tx,IL-1B inflam inh,TDP1 cell CPT
O=S(=O)(c1ccc(Cl)cc1)N1CCCC1c1nc(-c2cccc(Cl)c2)no1 (stereo unspecified),1%,u,-2%,8,23µM*
COc1ccc(CC(=O)NNC(=O)CSc2nc(C)c(C)c(=O)[nH]2)cc1,0%,-6%,0%,18,8%
CCc1ccc(C(CNC(=O)c2ccc3c(=O)n(-c4ccccc4F)c(=S)[nH]c3c2)N(C)C)cc1 (stereo unspecified),u,23µM*,33µM*,-82*,u
COc1cc(NC(=O)c2cccc(Cl)c2)c(OC)cc1NC(=O)CN1CCCCC1,u,u,u,-79*,u
CCC(C(=O)NCCCN1CCN(CCCNC(=O)C(CC)c2ccccc2)CC1)c1ccccc1 (stereo unspecified),11%,u,0%,-4,-18%
CCOC(=O)N1CCN(C(=O)c2c[nH]c3ccc(S(=O)(=O)N(C)c4cccc(C)c4)cc3c2=O)CC1,-6%,14%,-3%,24,-14%
CC12CCC(=O)N1C(C(=O)N1CCN(c3ccccc3)CC1)CS2 (stereo unspecified),9%,-3%,14%,1,3%
CCOc1ccc(/C=C/C(O)=C2/C(=O)N(C)C3(C)CC2c2ccccc2O3)cc1OC (stereo unspecified),u,8.2µM*,3.7µM*,-101*,5.8µM*
Cc1ccc(S(=O)(=O)N2CCCCC2)cc1NC(=O)CCOc1ccccc1,2%,u,-2%,-2,u
Cc1noc(C)c1-c1cc(N(C)C)ncn1,x,23µM*,x,x,u
COCCN1C(=O)N(c2ccc(OC)cc2)C(=O)C1CC(=O)Nc1cccc(F)c1 (stereo unspecified),-7%,2%,-3%,0,-9%
COc1ccc(C(=O)/C=C2/c3ccccc3CC(C)(C)N2C)cc1OC,6%,16µM*,12%,0,u
CCCCCCn1c(=O)n2n(c1=O)[C@@H]1CN(S(=O)(=O)c3ccc(C)cc3)C[C@]1(O)[C@@H](OC(=O)NCc1ccco1)C2,0%,23µM*,1%,u,u
Cc1ccc(OCCCCN(C)Cc2ccccc2)c(Br)c1,u,18µM*,u,-98*,23µM*
COc1cccc(C(O)c2nc(-c3ccc(OC)nc3)cs2)c1 (stereo unspecified),-4%,u,-1%,18,u
COc1ccc(Cl)cc1C(=O)CSc1nnnn1C1CCCC1,-21%,18µM*,-23%,u,16µM*
O=C(NNS(=O)(=O)c1ccccc1[N+](=O)[O-])c1ccc(O)cc1,19%,3%,6%,35,3%
Cc1onc(-c2ccccc2)c1C(=O)NC(C)CCc1ccccc1 (stereo unspecified),1%,u,-17%,-12,-25%
O=C(Nc1ccc(F)c([N+](=O)[O-])c1)C(=O)c1c(O)[nH]c2ccccc12,-29%,13µM*,-6%,0,18µM*

# Compound activity (PubChem BioAssay)
